Consider 36 compounds from ChEMBL document CHEMBL1157539, “Thousands of chemical starting points for antimalarial lead identification” (Nature, 2010).

SMILES strings stand for the structures.

The subject of this assay is HepG2. In words: GSK_TCMDC: Percent inhibition of human HepG2 cell line. Test compounds present at 10uM. It counts as functional.
Regarding `Br.Oc1ccccc1CCNC1CCc2ccccc2C1` (stereo unspecified), the Inhibition is 0%.
For `Cc1[nH]c2ccc(C#N)cc2c(=O)c1Br`, the Inhibition was 2%.
`Cc1ccc(/C=C/C(=O)NCCCCCN2CCN(C(=O)Nc3ccc(Cl)c(C(F)(F)F)c3)CC2)cc1` showed an Inhibition of 10%.
Compound `COc1ccc(-c2cccc(CNC3CCN(CC4Cn5c(=O)ccc6ccc(F)c4c65)CC3)c2)cc1.O=C(O)C(F)(F)F` (stereo unspecified) returned an Inhibition of 22%.
In the case of `N=C(/N=C(/NCCCCCCN/C(=N\C(=N)Nc1ccc(Cl)cc1)N1CCOCC1)N1CCOCC1)Nc1ccc(Cl)cc1`, the Inhibition was 0%.
In the case of `O=C(NC1CC1)c1ccc(N2CCCC(COc3ccccc3F)C2)nc1` (stereo unspecified) it was 8%; in that of `O=C(NC1CCCCC1)N(Cc1cccc(-c2ccc(CNCCc3ccccc3)cc2)c1)C1CCN(Cc2ccccc2)CC1.O=C(O)C(F)(F)F`, 61%; in that of `Cl.c1ccc2c(Nc3ccc(Oc4ccc(Nc5c6ccccc6nc6ccccc56)cc4)cc3)c3ccccc3nc2c1`, 21%.
With `O=C(O)C(F)(F)F.c1cncc(CCNCc2cccc(-c3csc(-c4nc5ccccc5[nH]4)c3)c2)c1`, the Inhibition came out at 26%.
`CCCCCc1cc(OCCN(C)C)cc2c1C(=O)CC(C)(C)O2.Cl` yielded an Inhibition of 5%.
With `Fc1ccccc1COc1ccc(Nc2ncnc3ccc(I)cc23)cc1Cl`, the Inhibition was 17%.
The compound `CCC(NCc1ccc(-c2cncc(C(=O)NCC(C)C)c2)cc1)c1ccccc1.O=C(O)C(F)(F)F` (stereo unspecified) showed an Inhibition of 14%.
In the case of `CC(C)(O)CC(C)(C)c1cc(Cl)ccc1O` it was 5%.
The compound `CCCN(CCCN(CCCN(CCC)C(C)C)c1cc(C)nc(Nc2ccc(Cl)cc2)n1)C(C)C.O=C(O)C(=O)O` had an Inhibition of 39%.
As for `O=C(N[C@@H](Cc1ccccc1)C(=O)NC1CCCCCC1)c1ccc(O)c(-c2ccc(Cl)c(Cl)c2)c1`, the figure is 0%.
In the case of `COc1ccc2nccc([C@@H](O)CN3CCC(NCc4nc5ccc(F)cc5[nH]4)CC3)c2c1.O=C(O)C(=O)O`, the Inhibition is given as 20%.
In the case of `COCCn1c(-c2cccc(Cl)c2)nn(-c2ccc([N+](=O)[O-])cc2C#N)c1=S` it was 7%; in that of `N#Cc1ccc(Cn2ccc3c4c(N)nc(N)nc4ccc32)cc1`, 64%.
In the case of `COC(=O)c1cccc(NC(=O)NC2CCN(c3ccnc(Nc4ccc(OC)cc4)n3)C2)c1` (stereo unspecified) it was 1%.
For `CCCNC(=O)C1Cc2c([nH]c3cc(Br)ccc23)C2(CCN(CCc3ccccc3)CC2)N1` (stereo unspecified), the Inhibition was determined as 15%.
In the case of `CC1CN(Cc2csc(Nc3ccccc3)n2)CC(C)O1` (stereo unspecified) it was 4%; in that of `CC1=C(C(=O)OC(C)C)C(c2ccccc2Cl)C2=C(CC(c3ccccc3)CC2=O)N1` (stereo unspecified), 15%.
As for `Cc1noc(-c2ccc(NC[C@@H](C)NC[C@H](O)c3cccc(Cl)c3)cc2)n1`, the figure is 11%; as for `Cn1nccc1C(=O)NCCNCc1cccc(-c2ccc(-c3nc4ccccc4[nH]3)s2)c1.O=C(O)C(F)(F)F`, 22%; as for `Cc1ccc(-n2c(=O)c3cccnc3n2CC(=O)Nc2cccc(C)c2C)cc1`, 9%.
As to `CC(=O)Nc1cccc(C(=O)Nc2ccc(-c3cccc(-c4nc5cc(F)ccc5[nH]4)c3)cc2)c1`, the Inhibition is on record as 90%.
As for `COc1ccc2nccc(N3CCC(SCCNCc4ccc5c(n4)NC(=O)CS5)C3)c2n1.Cl` (stereo unspecified), the figure is 34%.
As for `O=C(c1ccc2ccccc2n1)N1CCCc2cc(Br)ccc21`, the figure is 19%; as for `O=C(Nc1ccc(Br)cc1)N(CCN1CCOCC1)CC(O)COCc1ccc(F)cc1.O=C(O)C(F)(F)F` (stereo unspecified), 5%; as for `O=C(Nc1ccnc(N2CC3CC2CN3Cc2cccc(O)c2)c1)c1ccc(F)cc1.O=C(O)C(F)(F)F` (stereo unspecified), 2%.
In the case of `Cl.O=C(Nc1cccc(-c2nn3ncccc3c2-c2ccnc(Nc3cccnc3)n2)c1)c1c(F)cccc1F` it was 5%; in that of `CCc1c[nH]c2c(N3CCCCS3(=O)=O)cc(C(=O)N[C@@H](Cc3ccccc3)[C@H](O)CNCc3cccc(OC)c3)cc12.O=CO`, 0%; in that of `Cc1cccc2nc(-c3ccc(-c4ccc(CN5CCC(CCN6CCCCC6)CC5)cc4)cc3)[nH]c12.O=C(O)C(F)(F)F`, 99%.
`COc1cc(NC(=O)/C=C/c2ccccc2OC(F)(F)F)cc(OCCN2CCCCC2)c1.O=C(O)C(=O)O` returned an Inhibition of 25%.
In the case of `Clc1ccc(-c2ccc(C=NNc3nc(=Nc4ccccc4)[nH]c(=Nc4ccccc4)[nH]3)o2)cc1Cl` it was 1%.
In the case of `CN1CCN(CCCN(Cc2ccc(-c3ccc(CNCc4ccc5c(c4)OCO5)cc3)cc2)C(=O)CCC2CCCC2)CC1.O=C(O)C(F)(F)F` it was 55%.
